zVAD death inh = L929 zVAD cell death inhibition. 220,000 tested, 0.38% active. AID 1377. viability rescue, % at 10 µM. L929 zVAD necroptosis rescue, ATP luminescence, 24 h; with zVAD 60 µM;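 active means activation, scaled between plate controls, above about 75%, limit read from the data; inactive means activation under that limit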;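 further: 0% = zVAD with DMSO and 100% = DMSO alone without zVAD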
Wee1 degr inh = human Wee1 degradation inhibition, primary screen | P30291 | HeLa Luc-Wee1K328M stability, luciferase luminescence; 100% = proteasome inhibitor MG132 effect | reporter increase, % at 5 µM | 220,000 tested, 1.2% active;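 active means activation above the mean of all tested compounds plus 3 SD, set per screening run, cut at about 8.8% in these data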;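 further: cells exposed to compound for 20 h before luminescence read; 0% = DMSO alone and 100% = MG132 at 30 µM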
Target sequence (P30291 whole entry K328M): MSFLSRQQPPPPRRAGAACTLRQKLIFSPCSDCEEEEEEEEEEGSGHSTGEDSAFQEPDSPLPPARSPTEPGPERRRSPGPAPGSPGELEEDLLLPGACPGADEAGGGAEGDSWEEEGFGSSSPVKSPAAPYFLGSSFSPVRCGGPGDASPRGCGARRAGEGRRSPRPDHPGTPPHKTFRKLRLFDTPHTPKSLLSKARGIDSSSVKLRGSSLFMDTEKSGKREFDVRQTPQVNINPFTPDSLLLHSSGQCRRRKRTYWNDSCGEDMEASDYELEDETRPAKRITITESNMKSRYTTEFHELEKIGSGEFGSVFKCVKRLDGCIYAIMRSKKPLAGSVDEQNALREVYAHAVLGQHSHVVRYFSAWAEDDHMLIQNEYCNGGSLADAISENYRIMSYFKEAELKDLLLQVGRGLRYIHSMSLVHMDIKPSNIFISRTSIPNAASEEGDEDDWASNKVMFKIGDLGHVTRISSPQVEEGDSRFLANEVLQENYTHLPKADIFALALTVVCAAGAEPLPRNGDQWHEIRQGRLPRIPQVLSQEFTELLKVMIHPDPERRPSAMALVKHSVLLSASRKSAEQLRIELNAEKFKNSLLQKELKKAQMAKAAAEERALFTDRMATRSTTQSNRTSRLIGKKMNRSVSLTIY
HSV replic up = HSV replication enhancement; HSV replication augmentation in cells, fold increase; maximum fold increase; 220,000 tested, 0.005% active; AID 1956; in the data active means maximum fold increase above about 1.5; tested in PC3 cells
V-ATPase pHluor = yeast V-ATPase proton transport regulation by pHLuorin. S. cerevisiae, pHLuorin cytosolic pH fluorescence. response, % at 10 µM. 350,000 tested, 0.37% active. AID 504577; in the data active means response mostly above about 7.3%, no sharp cut-off; inactive means mostly below about 5.4%; further: actives read high
TNF death inh = blocks TNF-alpha induced death of Jurkat FADD-/- cells; Jurkat FADD-/- TNF necroptosis rescue, ATP luminescence, 24 h; 0 = TNF only, 100 = no-TNF cells; activation (protection from cell death), % at 10 µM; 220,000 tested, 0.068% active;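 active means activation, meaning protection from cell death, of at least 50% relative to plate controls; inactive means activation below 50%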;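 further: necroptosis triggered by 40 ng/mL TNF-alpha added together with compound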
Starred values were filed as active, the others as inactive. An excerpt weighted towards active compounds, which were near 1.4% of everything screened.

CCN(CC)CCNC(=O)c1ccc2c(c1)ncn2C1CCCCC1 was read as zVAD death inh 93*, Wee1 degr inh -1, HSV replic up inactive, V-ATPase pHluor -3 and TNF death inh 0.
Screening CCSc1nnc(NC(=O)/C=C/c2ccco2)s1 returned zVAD death inh -1, Wee1 degr inh 1, HSV replic up inactive, V-ATPase pHluor 1 and TNF death inh 0.
Screening COc1ccc(CN(C)C(=O)/C=C/c2ccc(S(=O)(=O)N3CCCCCC3)cc2)cc1 returned V-ATPase pHluor -3.
Screening O=C(N/N=C/c1cccc2nccnc12)c1ccncc1 returned zVAD death inh 0, Wee1 degr inh 9.8*, HSV replic up inactive, V-ATPase pHluor 3 and TNF death inh -4.
CCSc1nc2c(c(=O)[nH]1)C(C(C)C)C(C#N)=C(N)O2 (stereo not drawn) was read as zVAD death inh 0, Wee1 degr inh 9.1*, HSV replic up inactive, V-ATPase pHluor 0 and TNF death inh 0.
Screening CC(C)COc1ccc(CNC(=S)N/N=C/c2ccc([N+](=O)[O-])cc2)cc1 returned zVAD death inh -2, Wee1 degr inh 10*, HSV replic up inactive, V-ATPase pHluor -1 and TNF death inh 0.
O=C(NCCc1ccc(Cl)cc1)Nc1cccc(Cl)c1 was read as zVAD death inh 1, Wee1 degr inh 8.9*, HSV replic up inactive, V-ATPase pHluor -5 and TNF death inh 0.
Screening Cc1cccc(Oc2nc3ccccn3c(=O)c2/C=C(\C#N)C(=O)NC2CCS(=O)(=O)C2)c1C (stereo not drawn) returned V-ATPase pHluor 4.
Screening CCOc1ccc(C(=O)NC2CCN(S(=O)(=O)c3ccccc3)CC2)cc1 returned V-ATPase pHluor 5.
For Cc1ccc(CNC(=O)c2cc3c(-c4ccc(Cl)cc4)nn(C)c3s2)o1 the results were zVAD death inh 1, Wee1 degr inh 9.6*, HSV replic up inactive, V-ATPase pHluor 0 and TNF death inh -1.
For COc1ccc(C2/C(=C(/O)c3ccc(C)cc3)C(=O)C(=O)N2C)cc1 (stereo not drawn) the results were zVAD death inh 1, Wee1 degr inh 0, HSV replic up inactive, V-ATPase pHluor 0 and TNF death inh 0.
For Cc1ccc(S(=O)(=O)Nc2ccc(N(C)S(=O)(=O)c3ccc(C)cc3)cc2)cc1 the results were zVAD death inh 1, Wee1 degr inh 10*, HSV replic up inactive, V-ATPase pHluor -2 and TNF death inh 3.
For Cn1c(=O)c(=O)n(C)c2cc(S(=O)(=O)N3CCOCC3)ccc21 the results were zVAD death inh 0, Wee1 degr inh 12*, HSV replic up inactive, V-ATPase pHluor -4 and TNF death inh -1.
Screening CCCC(=O)Nc1cc(C(=O)O)ccc1Sc1ccc(C)cc1 returned zVAD death inh -1, Wee1 degr inh -1, HSV replic up inactive, V-ATPase pHluor -3 and TNF death inh 0.
COc1ccc(CCNC(=O)c2cc(-c3ccccc3OC)on2)cc1OC was read as zVAD death inh 1, Wee1 degr inh -2, HSV replic up inactive, V-ATPase pHluor 2 and TNF death inh -3.
N#Cc1ccsc1NC(=O)CSc1nncs1 was read as V-ATPase pHluor -4.
For CCOC(=O)N/N=C/C=C/c1ccccc1[N+](=O)[O-] the results were zVAD death inh 3, Wee1 degr inh 9.2*, HSV replic up inactive, V-ATPase pHluor 0 and TNF death inh 0.
`O=C(ONc1ccc(N=NC(=O)c2ccccc2O)cc1)c1ccccc1` gave zVAD death inh -1, Wee1 degr inh 0, HSV replic up inactive, V-ATPase pHluor -3 and TNF death inh -19.
For O=C(Cn1nnc2ccccc21)Nc1ccc(Cl)cn1 the results were zVAD death inh 2, Wee1 degr inh -2, HSV replic up inactive, V-ATPase pHluor -1 and TNF death inh 3.
For COC(=O)CSc1nnc(Cc2ccccc2)n1-c1ccc(C)cc1 the results were zVAD death inh -1, Wee1 degr inh 0, HSV replic up inactive, V-ATPase pHluor 1 and TNF death inh 0.
Screening CC1Oc2ccccc2N(CC(=O)N2CCCC2)C1=O (stereo not drawn) returned V-ATPase pHluor 14*.
Screening O=C(O)c1ccccc1NN=C1CCCCC1 returned zVAD death inh 1, Wee1 degr inh 9.8*, HSV replic up inactive, V-ATPase pHluor -1 and TNF death inh 2.
Screening O=C(O)CCCC(=O)N1CC(=O)Nc2ccccc21 returned zVAD death inh 0, Wee1 degr inh 9.1*, HSV replic up inactive, V-ATPase pHluor -2 and TNF death inh 0.
`Cc1onc(-c2ccc(Cl)cc2Cl)c1-c1csc(N/N=C/c2ccccc2Cl)n1` gave zVAD death inh -1, Wee1 degr inh 9.7*, HSV replic up inactive, V-ATPase pHluor 1 and TNF death inh -5.
For CCC(C(=O)NCC1CCCO1)N(Cc1ccccc1)C(=O)CNS(=O)(=O)c1ccccc1 (stereo not drawn) the results were V-ATPase pHluor -3.
Cc1c(-c2ccc(Cl)cc2)oc(=O)c2c(N)n(-c3ccccc3)nc12 was read as zVAD death inh 0, Wee1 degr inh 4, HSV replic up inactive, V-ATPase pHluor 5 and TNF death inh 2.
Screening O=C(NC1CCC(=O)N(CCOc2ccccc2)CC1)OCc1ccccc1 (stereo not drawn) returned V-ATPase pHluor 2.
`Fc1cccc(Cl)c1CNC(c1ccccc1)c1ccccc1` gave zVAD death inh 0, Wee1 degr inh 9.1*, HSV replic up inactive, V-ATPase pHluor -28 and TNF death inh -1.
For Cc1ccc(CC(=O)N2CCN(C(=O)c3ccco3)CC2)cc1 the results were zVAD death inh 2, Wee1 degr inh 2, HSV replic up inactive, V-ATPase pHluor -3 and TNF death inh -1.
`Cn1nc(C(=O)Nc2ccccc2)c2c1-c1ccccc1S(=O)(=O)C2` gave V-ATPase pHluor 14*.
For CCS(=O)(=O)N1CCC(C(=O)NCCCOC)CC1 the results were zVAD death inh 0, Wee1 degr inh 10*, HSV replic up inactive and TNF death inh 0.
Nc1c(C(=O)N/N=C/c2ccc(Cl)cc2)cnn1-c1ccccc1 was read as zVAD death inh 1, Wee1 degr inh -2, HSV replic up inactive, V-ATPase pHluor 2 and TNF death inh -1.
CC(C)Cc1cc(CN2CCCC(CO)(Cc3cccc(Cl)c3)C2)[nH]n1 (stereo not drawn) was read as zVAD death inh -1, Wee1 degr inh -2, HSV replic up inactive, V-ATPase pHluor 2 and TNF death inh 4.
`Cc1ccc(C(C)C)c(OCC(=O)NNC(=O)Cc2ccc(S(=O)(=O)N3CCOCC3)s2)c1` gave V-ATPase pHluor 1.
`O=C(NN=C1C2CC3CC1CC(Cl)(C3)C2)c1ccccn1` gave zVAD death inh 1, Wee1 degr inh 9.7*, HSV replic up inactive, V-ATPase pHluor -2 and TNF death inh 0.
For COc1nc(N2CCOCC2)nc(-n2cccc2)n1 the results were zVAD death inh 0, Wee1 degr inh 9.2*, HSV replic up inactive, V-ATPase pHluor -3 and TNF death inh -1.

Compound activity (PubChem)
